# Assay outcomes from PubChem BioAssay.
# Shown are actives, neighbours in structure and some others; about 4.8% of the full set was active somewhere.
# ssDAF12 agonist – activators of S. stercoralis DAF-12 nuclear receptor; HEK293 ssDAF-12/GRIP1 lit1-tk-luc reporter, luminescence; % of 3 µM dafachronic acid response; activation, % at 6.8 µM; actives 1% (n = 370,000);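 active = activation above the mean over all tested compounds plus 3 SD, cut at about 0.9% in these data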
# DAX1 inh-1 – inhibitors of human orphan nuclear receptor DAX1 (NR0B1) | P51843 | HEK293 Gal4-DAX1 luciferase reporter, luminescence | inhibition, % at 6.75 µM | actives 0.99% (n = 340,000) | AID 504766;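 active = inhibition above the mean over all tested compounds plus 3 SD, cut at about 4.2% in these data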;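 also: inhibition shows as a rise in luminescence from relieved DAX1 repression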
# Target sequence (P51843 207-470 limits assumed): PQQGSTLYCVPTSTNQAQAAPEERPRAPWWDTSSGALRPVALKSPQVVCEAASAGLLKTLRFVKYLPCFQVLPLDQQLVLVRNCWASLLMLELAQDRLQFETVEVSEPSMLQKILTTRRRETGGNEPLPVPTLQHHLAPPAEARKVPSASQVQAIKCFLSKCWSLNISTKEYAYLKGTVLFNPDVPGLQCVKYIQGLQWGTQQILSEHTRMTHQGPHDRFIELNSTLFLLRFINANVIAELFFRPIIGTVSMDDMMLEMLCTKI
# SMARCA2 act – SMARCA2 function activation, primary screen; MG213 cells, MMTV-luciferase reporter, dexamethasone, overnight; activation, % at 9.1 µM; actives 1% (n = 370,000); AID 652017; in the data active = activation above about 7.8%
# hgDAF-12 ag – agonists of H. glycines DAF-12 nuclear receptor | HEK293 GAL4-hgDAF12 UAS-luciferase reporter, agonist luminescence; normalized to butyrate control | activation, % at 6.8 µM | actives 1.8% (n = 370,000) | AID 687014;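 active = activation above a cutoff set at the mean of all screened compounds plus 3 SD, cut at about 10% in these data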
# DAX1 inh-2 – inhibitors of DAX1 repression of SF-1 activated StAR promoter; AID 652010; HEK293T StAR-luciferase reporter, SF-1/DAX-1 repression relief; inhibition, % at 6.8 µM; actives 1.1% (n = 370,000);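 active = inhibition above the mean over all tested compounds plus 3 SD, cut at about 3.6% in these data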;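 also: higher inhibition means more luminescence from relief of DAX-1 repression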
# hcDAF12 agonist – activators of H. contortus DAF-12 nuclear receptor; HEK293 hcDAF-12 lit1-tk-luc reporter, luminescence; 0% DMSO, 100% Δ7-dafachronic acid; activation, % at 6.8 µM; actives 1.4% (n = 370,000); AID 652067;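 active = activation above the mean of all tested compounds plus 3 SD, cut at about 5.5% in these data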
# DAX1 conf – NR0B1 (human) inhibition, confirmation | shares compounds with DAX1 inh-2 | HEK293T StAR-promoter luciferase reporter, SF-1/DAX-1 repression | inhibition, % at 6.8 µM | actives 87% (n = 2,400);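 active = inhibition above the average of every tested compound plus 3 SD, cut at about 3.8% in these data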;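 also: active compounds raise luminescence by relieving repression of the StAR reporter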
# SF1 mutant ctr – counter-screen for DAX1 inhibitors: nonselective inhibitors with SF-1 AF2 mutant; shares compounds with DAX1 inh-2; AID 652136; inhibition, % at 6.8 µM; HEK293 StAR-luciferase, luminescence; actives 78% (n = 2,400);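 active = inhibition above the mean of all tested compounds plus 3 SD, cut at about 3% in these data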
# SMARCA2 act conf – SMARCA2 activation, confirmation screen; shares compounds with SMARCA2 act; MG213 cells, MMTV-luciferase with dexamethasone, luminescence, overnight; MG213 cells expressing E1A, Rb sequestered; DMSO wells 0%, reference activator 100%; activation, % at 9.1 µM; actives 30% (n = 3,500);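 active = activation above its plate's cutoff, the mean activation of tested wells plus 3 SD, cut at about 7.9% in these data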
# VP16 Luc act – GAL4-VP16 reporter activation counter-screen; AID 686939; actives 41% (n = 3,500); shares compounds with SMARCA2 act; activation, % at 9.1 µM; HEK293 GAL4-VP16 pG5luc reporter, luciferase luminescence; scaled: DMSO wells 0%, SAHA wells 100%;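 active = activation above the solvent-only control well mean plus 3 SD, averaged across control plates, cut at about 5.2% in these data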
# LXRb hcDAF ctr – LXR-beta agonism as hcDAF-12 counter-screen; activation, % at 6.8 µM; 3,400 tested, under 10 active; shares compounds with hcDAF12 agonist; HEK293 Gal4-LXR tk-luc reporter, luminescence, 24 h; normalized: DMSO 0%, positive control 100%;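 active = mean percent activation of the reporter above a cutoff set as the average over tested compounds plus their standard deviation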
# hcDAF12 ag – hcDAF-12 agonism, confirmation assay; AID 743032; actives 61% (n = 3,400); HEK293 hcDAF-12 lit1-tk-luc reporter, luminescence; % of Δ7-dafachronic acid response; shares compounds with hcDAF12 agonist; activation, % at 6.8 µM;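 active = mean activation across triplicate tests above the threshold derived from the earlier primary screen, cut at about 5.5% in these data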
# hgDAF12 conf – hgDAF-12 agonism, confirmation assay; shares compounds with hgDAF-12 ag; HEK293 GAL4-hgDAF12 luciferase reporter, agonist mode; percent of butyrate response; activation, % at 6.8 µM; actives 80% (n = 3,300); AID 743050;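 active = mean activation over triplicate wells above the hit cutoff derived from the earlier primary screen, cut at about 11% in these data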
# LXRb DAF12 ctr – LXR-beta agonism as DAF-12 counter-screen. activation, % at 6.8 µM. 3,300 tested, under 10 active. HEK293 Gal4-LXR luciferase reporter, 24 h. shares compounds with hgDAF-12 ag;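 active = mean activation of the triplicate above a set limit carried over from the primary screen, none filed active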
# Hits are given with their value; – = inactive; · = no result given.
SMILES,ssDAF12 agonist,DAX1 inh-1,SMARCA2 act,hgDAF-12 ag,DAX1 inh-2,hcDAF12 agonist,DAX1 conf,SF1 mutant ctr,LXRb hcDAF ctr,hcDAF12 ag,hgDAF12 conf,LXRb DAF12 ctr,others
Brc1ccc(-c2cn3nc4c(nc3n2)CCCC4)cc1,–,–,–,14,4.9,12,6.8,3.2,–,8.2,14,–,
CC(C)C[C@@H]1NC(=O)[C@H]2C[C@]3(c4ccccc4)c4ccccc4N[C@H]3N2C1=O,–,·,–,–,–,–,·,·,·,·,·,·,
CCOc1ccc(NC(=O)c2ccncc2)cc1,–,–,–,–,–,–,·,·,·,·,·,·,
CC(=NN1CCN(c2ccccn2)CC1)c1ccccc1O,–,·,–,–,–,–,·,·,·,·,·,·,
O=C(Nc1ccc2c(c1)OCCO2)C1C(c2ccccc2)=Nc2ccccc2N1C(=O)c1cccnc1 (configuration not stated),–,·,–,20.1,13.0,10.7,20.0,7.9,–,7.1,12.2,–,
Clc1ccc(-n2c(SCc3cccc4ccccc34)nnc2-c2ccccc2)cc1,–,·,–,–,–,–,·,·,·,·,·,·,
Cc1ccc(/C=C2/CCc3c([nH]c4ccccc34)C2=O)cc1,–,–,8.2,18,5.3,10,24,9.1,–,5.8,22,–,SMARCA2 act conf=–;VP16 Luc act=11
CCN(CC)CCN(C(=O)c1ccc2ncsc2c1)c1nc2cc3c(cc2s1)OCO3,2.6,–,–,17.4,14.8,15.9,10.6,11.3,–,11.0,15.1,–,
O=C(c1ccoc1)N1CCN(c2cc(-c3ccco3)nc3cc(-c4ccco4)nn23)CC1,–,·,·,–,·,–,·,·,·,·,·,·,
C/C(=N\NC(=O)c1cccs1)c1cccnc1,–,–,8.4,25,5.5,8.4,–,–,–,–,–,–,SMARCA2 act conf=–;VP16 Luc act=–
Cc1nc(Nc2ccc(C(=O)O)cc2)sc1-c1ccccc1,2.6,–,9.1,17,5.5,10,–,–,–,7.2,–,–,SMARCA2 act conf=9.2;VP16 Luc act=5.4
CCCCCCCCN1C(=O)[C@@H](CC(=O)N2CCOCC2)C[C@@]2(C(=O)OC)C1=C[C@H](C(C)C)O[C@@H]2C1CC1,–,·,–,–,–,–,·,·,·,·,·,·,
CCOC(=O)C1=CCC(c2cc3ccccc3[nH]2)NC1 (configuration not stated),1.1,·,11.2,15.5,5.7,8.0,8.9,5.0,–,6.4,19.1,–,SMARCA2 act conf=–;VP16 Luc act=7.0
O=C(CSc1cnc2ccccc2n1)c1ccc(F)cc1,1.1,–,–,19.3,5.4,9.2,7.3,4.4,–,–,16.6,–,
c1ccc(-c2cc(-c3ccccc3)on2)cc1,1.7,–,–,18.4,5.7,12.0,17.9,11.7,–,8.0,17.7,–,
CCCn1cnc2cc(NC(=O)c3ccco3)ccc21,1.2,–,–,15,5.5,6.6,–,3.8,–,–,–,–,
